Bioassay records as filed in PubChem.
Only a selection was taken, and hits are over-represented in it overall.
Pf Dd2 inh: Plasmodium falciparum Dd2 growth inhibition | P. falciparum Dd2 growth, SYBR Green, 72 h | Potency, µM (doses to about 28.9 µM), usual class: inhibitors | hit rate 4.3% among 120,000; active = well fitted inhibition curve with a large enough effect; also: nearly all actives have a fitted effect of over 65% in size
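Readout: SYBR Green fluorescence, 485 nm excitation, 535 nm emission, after ~16 h lysis at 37C. Before that, Dd2-infected red cells (2.5% hematocrit) grew 72 h with compound, 29 uM top final concentration.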
A number is an active result; 0 = inactive; [ ] = dose if it differs, or a comment.

SMILES	Pf Dd2 inh
O=C(CSc1ccccn1)NCc1cccnc1N1CCOCC1	0
Cc1ncoc1C(=O)N1CCN(C(=O)N2CC3CC(C2)[C@H]2CCCC(=O)N2C3)CC1 (stereo not given in full)	0
CN(C)[C@@H]1CN(C(=O)c2ccc(F)cc2)CC[C@]1(O)c1ccccc1	0[5.79 µM]
CNC(=O)c1noc2c1CN(CC1(O)CNCCOC1)CC2 (stereo not given)	0
Cc1c(C(=O)Nc2ccc(F)c(Cl)c2)oc2ccc(S(=O)(=O)N(C)C3CCCCC3)cc12	0
C[C@]1(CO)[C@H]2Cc3sc(NC(=O)c4ccc(F)cc4)nc3[C@@H](CC(=O)N3CCCCC3)[C@]2(C)CC[C@H]1O	0
Cc1ccc(C(=O)N2CCc3cc(CNS(=O)(=O)c4cccs4)ccc32)cc1	8.9µM
CCc1cnc(N2CCC(Oc3cnc4c(ccn4CCN[S+](C)(=O)[O-])c3)CC2)nc1	0
O=C(c1ccc(Cl)cc1Cl)N1CCN(c2cc(-c3ccccc3)[nH]n2)CC1	0
CC(=O)N1CC2(CCCN(Cc3cccnc3)C2)Cc2ccccc21 (stereo not given)	0
CC(O)c1cc2n(n1)CCN(C(=O)c1cc(=O)n(C)c(=O)n1C)C2 (stereo not given)	0
CCCn1c2ccc(F)cc2c2nnc(SCCN3CCCCC3)nc21	7.94µM
COc1ccc(CNC(=O)c2cc(-c3ccc(Br)s3)nc3ccccc23)c(OC)c1	0[5.79 µM]
COCCNC(=O)c1cc(C2CC2)nc2c1c(C1CCCN1)nn2C (stereo not given)	0
COC[C@@H]1CN(C(=O)c2ccc(C)[nH]c2=O)C[C@H]1c1ccncc1	0
CCc1nc2c(c(-c3ccc(Cl)cc3)n1)CN(Cc1ccsc1)CC2	5.01µM
CC(C)CNC(=O)Cc1c[nH]c2ncc(-c3cnn(C)c3)cc12	0
Cc1c(C(=O)Nc2ccccc2Cl)oc2ccc(S(=O)(=O)N3CCCCC3)cc12	0
COc1ccc(OC)c(NC(=O)CSC2=Nc3ccccc3C3=NC(CC(=O)NCc4ccco4)C(=O)N23)c1 (stereo not given)	0
O=C(c1ccc2c(c1)N(Cc1ccccc1F)C(=O)c1ccccc1S2(=O)=O)N1CCCC1	0
O=C(c1ccc2c(c1)N(Cc1ccc(F)cc1)C(=O)c1ccccc1S2=O)N1CCOCC1 (stereo not given)	0
COc1ccc(NC(=O)c2c(C)oc3ccn(Cc4cccc(F)c4)c(=O)c23)cc1F	0
COc1ccc(C(C(=O)O)N2CCN(c3ccc(F)cc3)CC2)c(OC)n1 (stereo not given)	0
CC(=O)N1CCCC(c2nc(-c3cccnc3)no2)CCNC(=O)CC1 (stereo not given)	0
CN(C)C[C@@H]1CN(Cc2ccccc2)C[C@H]1NC(=O)CCn1cccn1	0
SMILES	Pf Dd2 inh
Cc1ccc(NC(=O)N2CCC(c3cc(-c4cccc(C)c4)n[nH]3)CC2)cc1	0
CCNC(=O)N[C@H]1CO[C@H]2[C@@H]1OC[C@@H]2n1nnnc1Oc1ccccc1	0
Cc1ccc(CNC(=O)c2nnn(CC(=O)Nc3cc(C)ccc3C)c2N)cc1	0
CCOc1ccccc1CN1C[C@@H](CO)[C@H](NC(=O)C2CC2)C1	7.94µM
CCN1CC2(CCN(C(=O)COC(C)C)CC2)CC(c2ccccc2)C1=O (stereo not given)	0
COc1ccc(Cn2c(C(=O)O)c(CNC3CCCC3)c3ccc(OC)cc32)cc1	0
CCc1cccc(NC(=O)N2CCC(OC3CCN(Cc4ccccc4)CC3)CC2)c1	0
COc1ccc(C(=O)N2CCCn3nc(C)c(-c4ccccc4-c4ccccc4)c32)cc1	10µM
CC(C)(Oc1nn(CC2CCOCC2)c2ccccc12)C(=O)NCC1CCOCC1	0
O=C(Cn1ccn2nc(-c3ccc(F)cc3)c(CO)c2c1=O)Nc1ccc(F)c(F)c1	0
COc1ccc(CN(C(=O)c2ccco2)c2ccc(CC(=O)NCCc3ccccc3)cc2)cc1	3.98µM
CSc1ncccc1C(=O)N1CCc2nc[nH]c2C1	0
Cc1cc(CNC(=O)c2cc(-c3ccco3)nc3c(Cl)cccc23)no1	8.9µM
CCN1c2cc(C(=O)NCc3ccc(C)c(C)c3)ccc2C(=O)N2CCCCCC21 (stereo not given)	0
COCC1CN(C(C)=O)CC12CCN(S(=O)(=O)c1cccs1)CC2 (stereo not given)	0
COc1ccc(N2C(=O)CCSC23C(=O)N(Cc2ccc(F)cc2)c2ccccc23)cc1 (stereo not given)	0
COc1ccc(CC(=O)NC(C)C(=O)N2CCN(c3ccccn3)CC2)cc1 (stereo not given)	0
CCCCCN1C(C(=O)c2ccccc2)=C(OC(=O)CC)c2ccccc2S1(=O)=O	3.2µM
O=C(O)C1=NOC2CN(C(=O)Cc3ccccc3)CC12 (stereo not given)	0
CCN1c2cc(C(=O)Nc3ccc(OC)c(OC)c3)ccc2C(=O)N2CCCCCC21 (stereo not given)	0
COc1cc(NC(=O)c2cc3c(s2)-c2ccccc2OC3)cc(OC)c1OC	5.62µM
COCC(=O)N(C1CCOCC1)C1CCN(S(=O)(=O)c2c(C)noc2C)CC1	0
CCOC(=O)N1CCc2c(sc3c2c(=O)n(-c2ccccc2)c(=O)n3CC(=O)Nc2ccc(OC)cc2OC)C1	4.5µM
COc1ccc(CNC(=O)C2CCN(Cc3nc(-c4ccc(OC)c(OC)c4)oc3C)CC2)cc1	0
Cn1cccc1CN1CCC2(CC1)C(=O)NCN2Cc1ccc(Cl)cc1	0
SMILES	Pf Dd2 inh
COc1cccc(CN2CCOC[C@H](Oc3cccnc3)C2)c1	0
CC(C)(C)c1ccc(CN2CC3(COCC2=O)CN(c2ccccc2)C3)cc1	0
COc1ccc(Nc2cc(C(=O)NCCCN(C)C3CCCCC3)c3ccccc3n2)c(OC)c1	8.9µM
Cn1cccc1C(=O)N1C[C@@H](NC(=O)NC2CCCCC2)C[C@H]1C(=O)N[C@H](Cc1c[nH]c2ccccc12)C(N)=O	0
Oc1ccc(-c2nc(-c3ccccc3)c(-c3ccc(Br)cc3)[nH]2)cc1	6.31µM
COc1ccc(CCC(=O)N2CCC(Cc3nc(-c4ccccc4)no3)CC2)cc1	0
COc1ccc(-c2noc(CC3CCN(C(=O)c4cc(F)cc(F)c4)CC3)n2)cc1	0
CC1=C[C@@H](CNC(=O)Cn2cnnn2)[C@H](C(C)C)C[C@H]1Cc1nc2ccc(C)cc2[nH]1	0
CCCCCC(=O)N1CC[C@@H](CC(=O)N(C)CCC#N)[C@@H](CC)C1	0
O=C1COCCN1C1CCN(Cc2cncs2)CC1	0
CN(C)C(=O)c1cccnc1OC1CCN(C(=O)c2cccc(Cl)c2)C1 (stereo not given)	0
Cc1ccc(CN2CC(Oc3ccccc3C(=O)NC3CC3)C2)o1	0
Clc1ccc(Nc2cnc3ccc(-c4ccccc4)nn23)nc1	0
CCOc1ccc(C(=O)N2CCC(Cc3nc(-c4cnccn4)no3)CC2)cc1OCC	0
O=C(c1ccccc1)N1CCC(N2CCCC2=O)CC1	0
CCc1nc(NCCOC)ncc1C(=O)O	0
Cc1cc(C)cc(Oc2nc3ccccn3c(=O)c2/C=C(\C#N)c2nc3ccccc3s2)c1	0
CC1(C(=O)N2CCCC(CCc3ccc(F)c(F)c3)C2)CC1 (stereo not given)	0
O=C(c1ccccc1)N1CCN(CCc2ccccn2)CC1	0
CC(C)(C)OC(=O)N1CCC(c2c(C(=O)N3CCN(c4ccccc4F)CC3)cnn2C(C)(C)C)CC1	10µM
CCCNC(=O)N1CC(Oc2ccc(-c3nc(-c4ccccc4)no3)cc2)C1	0[5.79 µM]
COc1ccc(Cl)cc1NC(=O)N1CC(=O)Nc2sc3c(c2C1c1ccccc1)CCCC3 (stereo not given)	11µM
